From PubChem BioAssay
PfG6PD inh: PfG6PD (Plasmodium falciparum) enzyme inhibition | PfGluPho enzyme, NADPH resazurin-diaphorase fluorescence | inhibition, % at 20 µM | 350,000 tested, 0.78% active | AID 504690;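 active = inhibition reaching at least a set limit at 20 µM in the primary screen, cut at about 59% in these data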;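 also: 0% = DMSO wells with substrate and 100% = DMSO wells lacking glucose-6-phosphate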
NPR1 activator: GC-A (human) enzyme activation; activation, % at 10 µM; AID 1671463; P16066; HEK293 GC-A cells, cGMP TR-FRET, EC30 ANP; 0% at EC30 ANP, 100% saturating ANP; 370,000 tested, 0.14% active; in the data active = activation above about 40%
Neddylation inh: cullin neddylation inhibition. P61081+Q13564. TR-FRET cullin neddylation, biochemical. inhibition, % at 25 µM. 360,000 tested, 0.58% active. AID 651699; in the data active = inhibition above about 36%
APOBEC3A inh: blocks human APOBEC3A ssDNA deamination; recombinant A3A, FAM/TAMRA ssDNA deamination fluorescence; P31941; 330,000 tested, 0.41% active; AID 493011; inhibition, % at 20 µM;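 active = at least 40% inhibition at 20 µM here, with at most 30% in a related deaminase screen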;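 also: plate controls were A3A with DMSO for no effect and wells lacking A3A enzyme for full effect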
A3G deaminase: inhibitors of human APOBEC3G DNA deaminase; inhibition, % at 20 µM; 330,000 tested, 0.28% active; recombinant A3G, ssDNA deamination FAM/TAMRA fluorescence; AID 493012;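 active = inhibition of at least 40% at 20 µM, with no more than 30% in the related APOBEC3A deaminase screen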;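 also: plate controls were DMSO wells with A3G for no effect and wells lacking A3G enzyme for full effect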
NPR2 activator: GC-B (human) receptor activation | P20594 | HEK293-GC-B cells, CNP EC30, cGMP TR-FRET; 0% at EC30 CNP, 100% saturating CNP | activation, % at 10 µM | 370,000 tested, 0.11% active | AID 1920062;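 active = activation at 10 µM reaching about 35% in either raw or pattern-adjusted values, limit read from the data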
APOBEC3A confirm: APOBEC3A (human) deaminase inhibition, confirmed | shares compounds with APOBEC3A inh | recombinant A3A, ssDNA deaminase UDG fluorescence assay | inhibition, % at 20 µM | 1,400 tested, 63% active;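 active = inhibition reaching a set limit, 80% of the first screen's cutoff, at 20 µM in any replicate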;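 also: plate controls were DMSO wells with A3A for no effect and wells lacking A3A enzyme for full effect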
UDG A3A counter: inhibits UDG, flagging false APOBEC3A inhibitors | shares compounds with APOBEC3A inh | UDG counterscreen, FAM/TAMRA uracil oligo fluorescence | inhibition, % at 20 µM | 1,000 tested, under 10 active | AID 504714; call rule not given here
* marks the source's active call; other numbers are inactive results. Shown are actives, neighbours in structure and some others; about 2% of the full set was active somewhere.

O=C(/C=C/c1ccco1)OCC(=O)N1CCCCC1 was read as PfG6PD inh 3, NPR1 activator 1, Neddylation inh -17, APOBEC3A inh 49*, A3G deaminase 14, NPR2 activator 1, APOBEC3A confirm 38* and UDG A3A counter 3.
Screening CCN1/C(=C/c2cc[n+](CCCS(=O)(=O)[O-])c3ccccc23)Sc2ccccc21 returned PfG6PD inh 0, NPR1 activator -4, Neddylation inh -53, APOBEC3A inh 76*, A3G deaminase 20, NPR2 activator -6, APOBEC3A confirm 69* and UDG A3A counter -1.
For Cn1ncc2c(Nc3ccc(Cl)cc3)ncnc21 the results were PfG6PD inh 23, NPR1 activator 2, Neddylation inh 30, APOBEC3A inh -1, A3G deaminase -2 and NPR2 activator -6.
`Cc1c(C(=O)OC(C)C(C)C[N+](C)(C)C)oc2ccccc12` (configuration not stated) gave PfG6PD inh -21, NPR1 activator 4, Neddylation inh 13, APOBEC3A inh 83*, A3G deaminase 24, NPR2 activator 9, APOBEC3A confirm 81* and UDG A3A counter -3.
For CCOC(=O)c1[nH]ncc1CN1CCc2ccc(NC(=O)C3CCCO3)cc2C1 (configuration not stated) the results were PfG6PD inh -2, NPR1 activator 5, Neddylation inh 3, APOBEC3A inh 54*, A3G deaminase -8, NPR2 activator 2, APOBEC3A confirm -7 and UDG A3A counter -3.
Screening CN(C)/C=C(/C(=O)c1ccc(Cl)cc1)S(C)(=O)=O returned PfG6PD inh -10, NPR1 activator -1, Neddylation inh -6, APOBEC3A inh 43*, A3G deaminase 5, NPR2 activator -1 and APOBEC3A confirm 1.
For O=C(NC1CCCCN(Cc2cccc(F)c2)C1=O)c1cccc(C(F)(F)F)c1 (configuration not stated) the results were NPR1 activator 2 and NPR2 activator 1.
Screening COC(=O)[C@H](C(C)C)N1Cc2nnn(Cc3ccc(C)cc3)c2-c2ccccc2S1(=O)=O returned NPR1 activator 1 and NPR2 activator 4.
COC(=O)[C@H]1C[C@@]2(n3ccc4ccccc43)c3ccccc3N(S(=O)(=O)c3ccccc3)[C@H]2N1 was read as NPR1 activator -4 and NPR2 activator -1.
`CC[C@@H](CCC(=O)N(c1ccccc1)c1ccccc1)c1ccc(C)cc1` gave NPR1 activator -24 and NPR2 activator -16.
`CC1=C[C@]2(C[N+](Cc3ccccc3)=C(N)N2)n2c(=O)n(-c3ccccc3)c(=O)n2C1` gave NPR1 activator -2 and NPR2 activator 2.
CC(=O)c1c(C)[nH]c(C(=O)CN(C)CC(=O)Nc2ccccc2Cl)c1C was read as PfG6PD inh 8, NPR1 activator -1, Neddylation inh 3, APOBEC3A inh 0, A3G deaminase -6 and NPR2 activator 0.
O=C(NC1CCCCN(Cc2cccc(C(F)(F)F)c2)C1=O)c1ccc(F)cc1 (configuration not stated) was read as NPR1 activator 6 and NPR2 activator 6.
For Cc1ccccc1N1CC(C(=O)Nc2nnc(SCC(=O)Nc3nccs3)s2)CC1=O (configuration not stated) the results were PfG6PD inh -13, NPR1 activator -2, Neddylation inh -20, APOBEC3A inh 48*, A3G deaminase -10, NPR2 activator -4, APOBEC3A confirm 9 and UDG A3A counter 6.
For NC(=O)c1cc[n+](CC2=C(C(=O)O)N3C(=O)[C@@H](NC(=O)C(c4ccccc4)S(=O)(=O)[O-])[C@H]3SC2)cc1 (some centres not stated) the results were PfG6PD inh 71*, Neddylation inh 21, APOBEC3A inh 100 and A3G deaminase 87.
CC1CCN(C(=O)CCc2ccc(S(=O)(=O)NC(C)C)cc2)CC1 was read as PfG6PD inh -11, NPR1 activator -1, Neddylation inh -4, APOBEC3A inh 51*, A3G deaminase -3, NPR2 activator 0, APOBEC3A confirm -7 and UDG A3A counter -3.
`N=C(N)Cc1ccccc1Sc1ccccc1` gave PfG6PD inh -22, NPR1 activator -2, Neddylation inh 0, APOBEC3A inh 42*, A3G deaminase 1, NPR2 activator 2 and APOBEC3A confirm 1.
For CCn1c(Cc2cccs2)nnc1SCC(=O)Nc1cccc2ccccc12 the results were NPR1 activator -3 and NPR2 activator -6.
`COc1ccc(-c2cc(C(=O)N3CCCCCC3)c3ccccc3n2)cc1OC` gave PfG6PD inh -8, NPR1 activator 5 and NPR2 activator 2.
`COc1cc(SC)ccc1C(=O)Nc1ccc(C)cc1C` gave PfG6PD inh 24, NPR1 activator -2, APOBEC3A inh 3, A3G deaminase -1 and NPR2 activator 0.
`Cc1ccccc1-c1noc(CCC(=O)NCC2CCCO2)n1` (configuration not stated) gave PfG6PD inh -2, NPR1 activator 0, Neddylation inh 5, APOBEC3A inh 44*, A3G deaminase 11, NPR2 activator -2 and APOBEC3A confirm 3.
Screening CCn1c(CSc2nccn2C)nc2cc(C(=O)O)ccc21 returned PfG6PD inh 6, Neddylation inh 24, APOBEC3A inh -3 and A3G deaminase -4.
Screening CCC(C)Sc1nnc(Cc2cc(=O)[nH]c(=O)[nH]2)n1-c1ccc(OC)cc1 (configuration not stated) returned PfG6PD inh 10, NPR1 activator 2, Neddylation inh -5, APOBEC3A inh 63*, A3G deaminase -4, NPR2 activator -4, APOBEC3A confirm -2 and UDG A3A counter -2.
For O=c1oc2ccccc2cc1-c1cn2ccccc2n1 the results were PfG6PD inh 5, NPR1 activator 3, Neddylation inh 32, APOBEC3A inh 0, A3G deaminase -6 and NPR2 activator -5.
Screening CCC1(c2ccccc2)NC(=O)N(CC(=O)Nc2cc(Cl)ccc2N2CCOCC2)C1=O (configuration not stated) returned PfG6PD inh -14, NPR1 activator -8, Neddylation inh 11, APOBEC3A inh 47*, A3G deaminase 5, NPR2 activator -6 and APOBEC3A confirm 8.
